# Assay results taken from PubChem BioAssay (Tox21).
# Inconclusive results are not listed. Entries that show only a call come without a potency. Active and inactive are the calls of the source. Calls follow the shape of the dose curve; as a rule, active = well fitted cell-killing curve with a large enough effect in the repeat runs; inconclusive = weak or mixed curves, or effect the other way; inactive = flat fitted curve, though single readings scatter.
# Assay: qHTS assay to identify small molecule agonists of the androgen receptor (AR) signaling pathway in the presence of an antagonist - cell viability counter screen (AID 1259379); also: nearly all actives have a fitted effect of over 25% in size
# Conditions: MDA-kb2 viability, CellTiter-Fluor, 16 h; series mostly up to 92.4 µM
# Text: National Center for Advancing Translational Sciences [NCATS]
# NIH Chemical Genomics Center [NCGC]
# U.S. Environmental Protection Agency [EPA]
# National Institutes of Environmental Health Sciences [NIEHS]
# National Toxicology Program [NTP]
# U.S. Food and Drug Administration [FDA]
# Androgen receptor (AR) is an important member of nuclear receptor family. Its signaling plays a critical role in AR-dependent prostate cancer and other androgen related diseases. Considerable attention has been given in the past decades to develop methods to study and screen for the environmental chemicals that have the potential to interfere with metabolic homeostasis, reproduction, developmental and behavioral functions. Therefore AR binding assay for screening against androgen agonists and antagonists can be used to identify potential endocrine disruptors.
# MDA-kb2 cells (from ATCC, deposited by Wilson et al.) are human breast carcinoma cells that were stably transfected with a luciferase reporter gene under control of the MMTV promoter that contains response elements for both androgen receptor (AR) and glucocorticoid receptor (GR). This particular screening for measuring luciferase reporter gene activity using MDA-kb2 cells against Tox21 10K library compounds is a confirmation study on agonist mode screening in the presence of AR-antagonist compound (Nilutamide) at 3.0uM final concentration. The cytotoxicity of the compounds was tested in parallel by measuring the cell viability using CellTiter-Fluor assay system (Promega, Madison, WI) in the same wells.
# Tox21 Assay Protocol Summary:
# MDA-kb2 cells (cells cultured without CO2) were dispensed at 3,000 cells/well in 4uL of culture medium into white wall/solid-bottom 1536-well plates (Corning Life Sciences, Corning, NY) using a Multidrop Combi (Thermo Fisher Scientific Inc., Waltham, MA) dispenser. The assay plates were incubated at 37C and 0% CO2 for 5hr. One uL of 3.0uM (final concentration) Nilutamide or assay buffer was added using two separate tips of Flying Reagent Dispenser (FRD, Aurora Discovery, San Diego, CA). Then 23nL of compounds dissolved in DMSO at 15 concentrations and positive controls were transferred to the assay plates using a Pintool station (Wako, San Diego, CA). The assay plates were incubated at 37C and 0% CO2 for 16 hr. After 15hr incubation at 37C, 1uL/well CellTiter-Fluor reagent (Promega Corporation) was added to each well of the assay plates using FRD. After 1hr incubation at 37C and 0% CO2, the fluorescence signal was measured using a ViewLux plate reader (PerkinElmer, Shelton, CT).
row,Structure (SMILES),Potency
1,CC(C)(N)Cc1ccc(Cl)cc1,inactive
2,CC(C)(C)NC[C@H](O)c1ccc(O)cc1Cl,inactive
3,Cc1ccc(-c2nc3ccc(C)cn3c2CC(=O)N(C)C)cc1,inactive
4,C=C(Cl)CCl,inactive
5,C[C@@H](N)[C@@H](O)c1ccccc1,inactive
6,O=[N+]([O-])CCO,inactive
7,CN1C(=O)COc2c(C(=O)NC3CN4CCC3CC4)cc(Cl)cc21 (stereo not given),inactive
8,CCCC(C)(COC(N)=O)COC(N)=O,inactive
9,CON(C)C(=O)Nc1ccc(Br)c(Cl)c1,inactive
10,C#CC(C)(C)O,inactive
11,CCc1ccc(C2CCNCC2)cc1,inactive
12,ClC(Cl)(Cl)Cl,inactive
13,O=c1[nH]c2ccccc2n1C1CCNCC1,inactive
14,Cc1cccc2sc3nncn3c12,inactive
15,CCOC(=O)COc1ccc(Cl)cc1Cl,inactive
16,O=C(NC(=O)c1c(F)cccc1F)Nc1cc(Cl)c(F)c(Cl)c1F,inactive
17,CC(C)(C)C(=O)Cl,inactive
18,COc1ccc(CN2CCNCC2)c(OC)c1OC,inactive
19,COC(=O)c1ccc(CBr)cc1,inactive
20,CCC1(c2ccccc2)C(=O)N(COC)C(=O)N(COC)C1=O,inactive

row,Structure (SMILES),Potency
1,O=C(O)CBr,inactive
2,COC1=CC(=O)O[C@@H](/C=C/c2ccccc2)C1,inactive
3,O=C(Cl)CCl,inactive
4,CC(Cc1ccccc1)NCCn1cnc2c1c(=O)n(C)c(=O)n2C (stereo not given),inactive
5,O=C/C=C/c1ccco1,inactive
6,CNC(=O)Oc1cc(C)c(N(C)C)c(C)c1,inactive
7,CCCN1CCC[C@@H]2Cc3[nH]ncc3C[C@H]21,inactive
8,C=C1C[C@@H]2[C@H](CC[C@]3(C)C(=O)CC[C@@H]23)[C@@]2(C)C=CC(=O)C=C12,inactive
9,CCOC(=O)NC(C)(C)Cc1ccc(Cl)cc1,inactive
10,COC(=O)c1ccccc1CS(=O)(=O)NC(=O)Nc1nc(OC)cc(OC)n1,inactive
11,CCOP(=S)(OCC)Oc1ccc(Cl)cc1Cl,inactive
12,O=C(O)C(Br)(Br)Br,inactive
13,C=CCC1(C(C)CC)C(=O)NC(=O)NC1=O (stereo not given),inactive
14,CC[C@H](O)C(C[C@H](C)N(C)C)(c1ccccc1)c1ccccc1,inactive
15,CNC(=O)O/N=C(/CSC)C(C)(C)C,inactive
16,O=P(O)(O)c1ccccc1,inactive
17,CCOC(=O)c1ncn2c1CN(C)C(=O)c1c(I)cccc1-2,inactive
18,BrCCc1ccccc1,inactive
19,COc1ccc2c(C(=O)c3ccc(Cl)cc3)c(C)n(CC(=O)O)c2c1,inactive
20,CCOP(=O)(CN(CCO)CCO)OCC,inactive
